Compound activity as filed in PubChem.
A selection: hits, their analogues and other compounds. The true share with any hit is near 0.5%.
EPAC2 ag – EPAC2 (human) agonism; EPAC2 activation, biochemical qHTS; response scale: 100% = 6.5 mM cAMP response; hit rate 0.079% among 360,000; Q8WZA2; AID 720711; Potency, µM (titrated, usually from 154 µM), most hits filed as activators; also: nearly all actives have a fitted effect of over 50% in size
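qHTS, titration series. 100 nM EPAC2 / 250 nM Rap1B-BODIPY-GDP / 50 uM GDP; RT; ex 480/em 540 nm, 5-min reads to 30 min. Norm. to 6.5 mM cAMP = activation.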
PTHR1 ag – activates the human parathyroid hormone receptor PTHR1. Q03431. HEK293 GP2 PTHR1 cells, GloSensor cAMP luminescence, 1 h. Potency, µM (titrated, usually from 115 µM), most hits filed as activators. hit rate 0.075% among 410,000; also: nearly all actives have a fitted effect of over 55% in size
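HEK-293-derived GP2 cells expressing PTHR1 and a GloSensor cAMP reporter, 3,000/well, plated overnight, given luciferin plus IBMX (each 0.5 mM as added) for 1 h at 37 °C, then compound for 1 h at 37 °C. Luminescence was read after 15 min at room temperature.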
EPAC1 antag – antagonists of human EPAC1 | O95398 | EPAC1 GEF assay, Rap1b-BODIPY-GDP exchange fluorescence | Potency, µM (top dose mostly 115 µM), usual class: inhibitors | hit rate 0.14% among 360,000; also: nearly all actives have a fitted effect of over 50% in size
EPAC2 antagonist – antagonists of human EPAC2; hit rate 0.18% among 360,000; EPAC2 GEF exchange of Rap1B-BODIPY-GDP, fluorescence; Q8WZA2; Potency, µM (doses to about 114 µM), actives largely listed as inhibitors; also: nearly all actives have a fitted effect of over 45% in size
EPAC1 agonist – activates human EPAC1 exchange factor; EPAC1 agonist qHTS, biochemical assay; response scale: 100% = response to 6.5 mM cAMP; Potency, µM (top dose mostly 154 µM), usual class: activators; hit rate 0.073% among 360,000; AID 720707; also: nearly all actives have a fitted effect of over 60% in size
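Multi-concentration qHTS readout: loss of Rap1B-bound BODIPY-GDP fluorescence driven by 100 nM EPAC1 with excess GDP (50 uM), monitored kinetically at room temperature; agonist response expressed relative to 6.5 mM cAMP.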
TSHR antagonist – antagonists of human thyroid stimulating hormone receptor | activity change, negative = inhibition, % at 11.5 µM | AID 504810 | TSHR-expressing cells, TSH-stimulated cAMP HTRF, 2 h; hits give low values | P16473 | hit rate 0.2% among 330,000;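 active = activity change below a set negative limit, meaning inhibition stronger than a set level, cut at about -70% in these data; inconclusive = activity change between two set negative limits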
Target sequence (P16473 whole entry, looked up): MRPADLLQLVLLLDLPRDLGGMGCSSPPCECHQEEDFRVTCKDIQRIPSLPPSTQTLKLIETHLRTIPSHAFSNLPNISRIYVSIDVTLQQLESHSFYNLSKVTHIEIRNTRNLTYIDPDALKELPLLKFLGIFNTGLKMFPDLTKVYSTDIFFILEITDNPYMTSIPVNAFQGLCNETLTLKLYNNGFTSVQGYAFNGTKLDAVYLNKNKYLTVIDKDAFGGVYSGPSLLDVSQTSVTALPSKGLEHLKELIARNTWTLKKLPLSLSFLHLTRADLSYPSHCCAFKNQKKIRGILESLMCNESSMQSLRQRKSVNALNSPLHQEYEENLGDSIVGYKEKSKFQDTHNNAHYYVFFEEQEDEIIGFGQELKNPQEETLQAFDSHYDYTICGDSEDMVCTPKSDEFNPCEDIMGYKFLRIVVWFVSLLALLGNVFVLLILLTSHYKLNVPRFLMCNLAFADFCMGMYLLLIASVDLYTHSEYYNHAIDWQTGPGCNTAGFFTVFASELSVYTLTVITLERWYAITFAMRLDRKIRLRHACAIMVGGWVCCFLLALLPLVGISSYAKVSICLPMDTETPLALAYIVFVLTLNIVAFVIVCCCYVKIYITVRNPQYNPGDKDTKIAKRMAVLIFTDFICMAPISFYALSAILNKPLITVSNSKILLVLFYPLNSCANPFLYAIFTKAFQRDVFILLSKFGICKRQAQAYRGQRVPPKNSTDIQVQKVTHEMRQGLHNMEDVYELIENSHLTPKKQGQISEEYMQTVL
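Antagonism was scored as loss of TSH-driven cAMP in TSHR cells, stimulated with 4nM TSH (EC80) for 2 hours at 37 deg C and detected by homogeneous HTRF competition immunoassay.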
Each line names hits and unclear results; the compound was inactive in the other large screens; ! = repeats disagree. Unless noted, calls follow the shape of the dose curve; as a rule, active = well fitted curve in the direction sought with a large enough effect; inconclusive = small, poorly fitted or top-dose-only effect, or another doubt; inactive = no such curve, though single readings can be large; an effect the other way counts as inactive or inconclusive.

CCc1ccc(-c2nc(CN3CCCC(C(=O)N4CCN(c5cc(Cl)ccc5C)CC4)C3)c(C)o2)cc1 (stereo not drawn)	none (no result: EPAC2 ag, EPAC1 antag, EPAC2 antagonist, EPAC1 agonist, TSHR antagonist)
COc1ccc(/C=C(/C(=O)c2ccc(Cl)cc2Cl)n2cncn2)cc1	none
CC1CC(C)CN(CCCNC(=O)CN2C(=O)COc3ccc(S(=O)(=O)N4CCOCC4)cc32)C1 (stereo not drawn)	TSHR antagonist -104.3
CCCn1nc([N+](=O)[O-])c(C(C#N)c2nc3ccccc3s2)c(Cl)c1=O (stereo not drawn)	EPAC1 antag inconclusive, TSHR antagonist -76
Cc1onc(-c2ccccc2)c1NC(=O)N(Cc1ccccc1)C(C)C	TSHR antagonist -117.3
COC(=O)Cc1c(C)c2ccc(OC(=O)c3ccco3)cc2oc1=O	EPAC2 ag 6.3µM
O=C1/C(=C/C=C/c2ccccc2)Oc2c1ccc(O)c2CN1CCN(CCO)CC1	EPAC2 ag inconclusive, EPAC1 agonist inconclusive
N=C1/C(=C\c2coc3ccccc3c2=O)C(=O)N=C2SC(c3ccncc3)=NN12	EPAC2 ag 63µM, EPAC1 agonist 100µM
COCCCn1c(SCC(=O)OC2CCCCC2)nnc1-c1ccco1	none
O=c1oc2ccccc2c(NC2CCCCC2)c1NS(=O)(=O)c1ccc(Br)cc1	EPAC2 antagonist inconclusive
Cc1onc(-c2ccccc2)c1NC(=O)N(CCC(=O)O)Cc1ccccc1	none
NC(=S)N=Nc1c(O)cc(O)c2[nH]c(=O)ccc12	EPAC1 antag 50µM (no result: TSHR antagonist)
O=c1[nH]ncc2c3ccccc3n(Cc3cccc(Cl)c3)c12	EPAC2 ag inconclusive, EPAC1 agonist 79.4µM
COc1cc2nc(N3CCCN(C)CC3)nc(NC3CCN(Cc4ccccc4)CC3)c2cc1OC	none (no result: EPAC2 ag, PTHR1 ag, EPAC1 antag, EPAC2 antagonist, EPAC1 agonist)
COC(=O)C[C@H]1C=C[C@@H](NC(=O)C2CC2)[C@@H](CO)O1	none (no result: TSHR antagonist)
COc1cc([N+](=O)[O-])ccc1-c1ccc(/C=C2\C(=O)ON=C2c2ccccc2)o1	EPAC2 antagonist 50.1µM (no result: TSHR antagonist)
Cc1cc(C)c(C)c(S(=O)(=O)Nc2cccc(-n3cnnn3)c2)c1C	none
CS(=O)(=O)c1ccc(N2CCN(c3ccccn3)CC2)c([N+](=O)[O-])c1	TSHR antagonist -114
O=C1c2ccccc2S(=O)(=O)c2cc(C(=O)N3CCC(O)CC3)ccc21	none (no result: TSHR antagonist)
CCN=c1scc(C)n1/N=C/c1ccc(O)c(O)c1O	EPAC1 antag 45µM
Cc1cc2c(C)nc(N/N=C/c3ccc([N+](=O)[O-])cc3)nc2o1	EPAC1 antag inconclusive
COc1ccc(CN2CCN(c3nc4ccccc4s3)CC2)cc1	none
COc1ccc(-c2csc(NC(=O)CSc3nc(SC)ns3)n2)cc1	TSHR antagonist -74
COc1ccc(-n2c(C)cc(C(=O)CCl)c2C)cc1	EPAC2 antagonist 7.94µM
Cc1ccc2oc(=O)n(Cc3ccc(OC(C)C)cc3)c2c1	EPAC2 antagonist inconclusive
Cc1oc(-c2cccs2)nc1CNC[C@H]1O[C@@H](n2cnc3c(N)ncnc32)[C@H](O)[C@@H]1O	none
O=[N+]([O-])c1cc2oc3c(c2c(C=NCc2ccccc2)c1O)CCCC3	none
Oc1ccc(N=Cc2ccc(OCc3ccccc3)cc2)cc1	EPAC1 antag 25µM, EPAC2 antagonist inconclusive
O=C1CC(=O)Nc2cc(S(=O)(=O)Nc3ccc(Cl)c(C(F)(F)F)c3)ccc2N1	EPAC2 antagonist 35µM
O=[N+]([O-])c1cc2ccccc2c(O)c1O	EPAC1 antag inconclusive (no result: TSHR antagonist)
N=C1/C(=C/c2coc3ccccc3c2=O)C(=O)N=C2SC(c3ccco3)=NN12	EPAC2 ag 100µM, EPAC1 agonist 89µM
Cc1noc(/C=C/c2ccc(-c3ccccc3Cl)o2)c1[N+](=O)[O-]	EPAC2 ag 100µM
COCCN=c1scc(-c2cccs2)n1/N=C/c1ccc(O)c(O)c1O	EPAC1 antag 56µM
O=C(NC1CCCCC1)c1cccc2c1C(=O)c1ccc(N3CCCC3)cc1S2(=O)=O	none
COc1ccc(C(=O)Oc2ccc(/C=N/Nc3ccc(Cl)c(C(=O)O)c3)cc2OC)cc1	EPAC2 antagonist 20µM
Cc1ccc(OCC(=O)NCC(=O)OCc2cc(=O)n3nc(CC(C)C)sc3n2)cc1	none (no result: EPAC2 ag, EPAC1 antag, EPAC2 antagonist, EPAC1 agonist, TSHR antagonist)
Cc1cccn2c(=O)c(C(=O)NCCc3ccccc3)cnc12	none (no result: EPAC2 ag, EPAC1 antag, EPAC2 antagonist, EPAC1 agonist, TSHR antagonist)
O=C(NC1C2CC3CC(C2)CC1C3)c1ccc2c(c1)OCO2 (stereo not drawn)	TSHR antagonist -126
COc1ccc(CNc2nc3ccccc3n2C)c(OC)c1	none
COc1ccc(C(=O)OCc2c(-c3ccccc3)ncc3ccccc23)cc1	none
CCOc1ccc(NC(=O)CN(C)C(=O)c2cc(C3CC3)nn2-c2ccccc2)cc1OCC	EPAC1 agonist 31.6µM
COc1ccccc1C(C(=O)c1ccccc1)c1ccc(O)cc1 (stereo not drawn)	EPAC2 antagonist 56.2µM (no result: TSHR antagonist)
CCCc1oc(C(=O)O)cc1CN	PTHR1 ag 17.8µM
O=c1[nH]c(=S)[nH]c2c1C(c1ccc(Br)cc1)c1c([nH]c(=S)[nH]c1=O)O2	EPAC1 antag 35µM
CC(C)CN=Cc1c(O)c([N+](=O)[O-])cc2oc3c(c12)CCCC3	TSHR antagonist -85
COc1ccc(N=Nc2nc3cc(Br)c(Br)cc3n2C)c(OC)c1	EPAC1 agonist 112µM
Cc1ccc2nc(N3C(=O)C(O)=C(C(=O)c4ccc(C)o4)C3c3cccc(O)c3)sc2c1 (stereo not drawn)	EPAC1 antag 50.1µM
O=S(=O)(O)c1ccc(N=NNc2ccc(Br)cc2)cc1	EPAC2 antagonist 44.7µM
CCN(CC)CCCCNc1ncc2cc(-c3cc(OC)cc(OC)c3)c(NC(=O)NC(C)(C)C)nc2n1	none
